# Measurements: PubChem BioAssay AID588342 (National Center for Advancing Translational Sciences (NCATS), 2011)
# The whole screen tested about 360,000 compounds, of which about 25,000 (6.9%) were called active. A call without a number means that no potency is given here. Roughly 9% stayed inconclusive and do not appear here. Only a selection was taken, and actives are over-represented in it overall. Unmarked numbers belong to inactive results. Calls come from the whole dose curve; as a rule, active = well fitted inhibition curve with a large enough effect; inconclusive = small, poorly fitted or top-dose-only effect; inactive = flat fitted curve, though single readings scatter.
# Target: Luciferin 4-monooxygenase (Photinus pyralis) (UniProt P08659)
# Sequence (P08659 whole entry, looked up): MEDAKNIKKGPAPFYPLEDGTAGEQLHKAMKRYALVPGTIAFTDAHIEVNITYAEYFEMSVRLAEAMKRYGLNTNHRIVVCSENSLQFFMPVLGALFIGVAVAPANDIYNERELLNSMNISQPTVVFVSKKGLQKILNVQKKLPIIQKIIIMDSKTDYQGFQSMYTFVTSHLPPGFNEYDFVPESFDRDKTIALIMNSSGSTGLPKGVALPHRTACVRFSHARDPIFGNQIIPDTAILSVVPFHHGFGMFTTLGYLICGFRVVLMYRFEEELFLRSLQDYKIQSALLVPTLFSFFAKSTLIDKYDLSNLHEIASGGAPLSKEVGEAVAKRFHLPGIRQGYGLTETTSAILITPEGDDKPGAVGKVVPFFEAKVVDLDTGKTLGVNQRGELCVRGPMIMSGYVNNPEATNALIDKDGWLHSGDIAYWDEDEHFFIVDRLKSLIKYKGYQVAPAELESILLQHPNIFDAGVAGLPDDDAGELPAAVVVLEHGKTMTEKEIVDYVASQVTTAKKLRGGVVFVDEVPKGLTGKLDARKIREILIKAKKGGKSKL
# Assay: qHTS profiling assay for firefly luciferase inhibitor/activator using purifed enzyme and Km concentrations of substrates (counterscreen for miR-21 project); note: nearly all actives have a fitted effect of over 55% in size
# Settings: purified FLuc, luminescence inhibition; series mostly up to 57.5 µM
# Description: MLPCN Grant: 1 R21 NS059478-01 (miR-21 grant) Assay Provider: NCGC NCGC Assay Overview: Firefly (Photinus pyralis) luciferase is one of the most commonly used transcriptional reporters for a number of reasons. It is considered one of the more dynamically responsive reporters -that is, responsive to changes in reporter transcription - as it requires no post-translational modifications and is enzymatically active directly after protein synthesis (Wood, 1998). Additionally, the half-life of the luciferase protein is short relative to other reporter-gene products (Wood, 1995). Whereas reporters with long half-lives potentially allow for increased signal due to accumulation of reporter-gene product, once accumulated in the cell, dynamic changes in reporter-gene expression may be difficult to detect(Fan and Wood, 2007; Almond et al., 2004). It has been shown that wild-type P. pyralis luciferase has a half-life of approximately […] hours in mammalian cells (Thompson et al., 1991). Firefly luciferase reporter-gene assays are also generally considered one of the most sensitive assay types (Wood, 1995; Wood, 1998). Although light produced in a bioluminescence reaction is of lower intensity than that produced during fluorescence emission, this is offset by little to no background light inherent to luminescent assays. Thus the luciferase reporter can be expressed at much lower levels than fluorescent proteins while still providing robust signal. # However, it was initially observed, in 1991, by Thompson et al., that compounds that resemble the substrates of firefly luciferase (FLuc) can act as competitive inhibitors of the enzyme, and that these compounds, upon interaction with luciferase in the cell, can actually stabilize the protein and increase its half-life. Accumulated intracellular FLuc protein can be measured as an increase in luminescence signal, upon addition of detection reagents (which contain high concentrations of FLuc substrates) commonly used in high-throughput screening. In cell-based reporter gene assays that use FLuc as the reporter gene to quantitate the potential influence of a given compound against the target biology, this apparent increase in luminescence can mistakenly be interpreted as identification of a compound that is active against the target of interest. This is the case for the miR-21 FLuc reporter gene assay used to identify inhibitors of the miR-21 pathway (PubChem AID 2289) - compounds of interest will inhibit miR-21 biogenesis/expression or activity, and are identified by causing an increase in luminescence, due to increased FLuc translation. However, FLuc inhibitory compounds that stabilize the FLuc protein will give an identical read-out, making it difficult to distinguish compounds that are active against the target from those active against FLuc. Previous profiling work to determine the prevalence of compounds that affect FLuc enzymatic activity (PubChem AID 411) identified that ~3% of the MLSMR library (then at ~72K) inhibited FLuc. […] Since the MLSMR had grown to ~350K compounds, and since it was expected that a significant percentage of compounds found active in the miR-21 FLuc assay would be FLuc inhibitors, the library was screened for activity against FLuc using a biochemical assay of purified FLuc and KM concentrations of FLuc substrates (D-luciferin and ATP).
# NCGC Assay Protocol Summary: Reagents: 50mM Tris acetate, pH 7.5; 10mM Mg acetate; 10uM D-luciferin (Sigma #L9504); 10uM ATP; 0.01% Tween-20; 0.05% BSA; 10nM P. pyralis luciferase (Sigma #L9506) Control compounds used were two known firefly luciferase inhibitors (compounds (2) and (5) in Auld et al., 2010), and DMSO. […]
row,SMILES,Potency
1,Cc1ccccc1CSc1nc(-c2ccccc2)nc2c1Cc1c(CO)cnc(C)c1O2,inactive
2,COc1ccc(-c2nn(-c3ccccc3)cc2/C=N/Nc2ccccn2)cc1OC,10.7 µM (active)
3,CS(=O)(=O)c1ccc2nc(NC(=O)C3C4C=CC(C4)C3C(=O)O)sc2c1 (stereo unspecified),inactive
4,COc1ccc(C(=O)CSc2nc(C)cc(C)n2)cc1[N+](=O)[O-],inactive
5,O=C(OC1CCOC1=O)c1ccc(-c2nc3ccccc3s2)s1 (stereo unspecified),0.19 µM (active)
6,O=C(O)CCCCCCCCc1cn(CN2C(=O)c3ccccc3C2=O)nn1,inactive
7,CCc1nn(CC(=O)Nc2cc(C)cc(C)c2)c(=O)c2cc3sccc3n12,inactive
8,O=C1CN(C(=O)Nc2ccccc2C(F)(F)F)C(c2ccccc2)c2c(sc3c2CCCC3)N1 (stereo unspecified),inactive
9,COc1ccccc1-c1nc(C(F)(F)F)c(OC)o1,inactive
10,CCCNC(=O)Nc1ccccc1C(=O)Nc1ccc(OC)cc1,inactive
11,O=C(CCNC(=O)Cn1ccc2ccccc2c1=O)NCCC1=CCCCC1,inactive
12,Cc1ccc(C(=O)CSc2nc3ccccc3c(=O)n2N)o1,12 µM (active)
13,CNC(=O)c1csc(Cc2c(Cl)sc3ccc(Cl)cc23)n1,inactive
14,Cc1ccc(C)c(NC(=O)CCC(=O)NNC(=O)c2cccs2)c1,inactive
15,O=C(CN1C(=O)COc2ccc(S(=O)(=O)N3CCOCC3)cc21)N1CCN(c2cccc(Cl)c2)CC1,inactive
16,CCCCCn1c(CCCNC(=O)c2ccccc2OC)nc2ccccc21,inactive
17,CC(C)N(Cc1nnc(-c2ccc(Cl)cc2)o1)C(=O)C1=COCCO1,inactive
18,CCN(CC)CCCNC(=O)c1cn(C)c2ccc(S(=O)(=O)N(C)C3CCCCC3)cc2c1=O,inactive
19,O=c1c2ccccc2c(-c2ccc(F)cc2)nn1-c1ccc(C(F)(F)F)cc1,inactive
20,COC(=O)c1cccnc1NC(=S)NC(C)C,inactive
21,Cc1cc(Nc2ccc(N3CCOCC3)cc2)c2cccc(C)c2n1,inactive
22,COc1ccc(NC(=O)c2cn(-c3ccccc3)nc2SC)cc1,15.1 µM (active)
23,O=C(CSc1nc(=O)[nH]c2c1CCCC2)Nc1cc(C(F)(F)F)ccc1Cl,inactive
24,CCCN1CCN(CCCNC(=O)c2cnn(-c3ccc(C)cc3)c2-n2cccc2)CC1,inactive
25,CCC(C)c1ccc(NC(=S)N2CCCC2)cc1 (stereo unspecified),15.1 µM (active)
26,CCOc1ccc(C(=O)Nc2ccc(S(=O)(=O)Nc3cc(C)on3)cc2)cc1,16.9 µM (active)

row,SMILES,Potency
1,Nc1cc(C(F)(F)F)ccc1N1CCOCC1,inactive
2,COc1ccccc1/C=C/c1nc(C#N)c(NC(C)c2ccccc2)o1 (stereo unspecified),inactive
3,O=C(Nc1ccccc1C(=O)Nc1ccncc1)c1ccc([N+](=O)[O-])cc1,19 µM (active)
4,Cc1cccc(NS(=O)(=O)c2ccc([N+](=O)[O-])cc2)n1,inactive
5,O=C1C=C(c2cccc(Cl)c2O)C[C@@H](c2ccc(F)cc2)C1,inactive
6,Cc1ccc(NC(=O)CN2C(=O)CC(C)Sc3ccccc32)c(C)c1 (stereo unspecified),inactive
7,O=C(N/N=C/c1cccnc1)c1cc2ccccc2cc1O,5.36 µM (active)
8,O=C(CCCN1C(=O)c2ccccc2C1=O)Oc1ccc(Cl)cc1,inactive
9,COc1cccc(C(=O)Nc2ccc(NC(=O)c3ccco3)cn2)c1,21.3 µM (active)
10,CCOC(=O)c1[nH]c(C)c(CCC(=O)NCc2ccccc2C)c1C,inactive
11,COc1ccc(C(=O)Nc2onc3c2CCCC3)cc1,0.601 µM (active)
12,Cc1ccc(C)c(OCC(=O)N2CCN(C(=O)c3ccco3)CC2)c1,inactive
13,Cc1ccc(C(=O)Nc2ncccc2C)cc1S(=O)(=O)N1CCOCC1,inactive
14,Cc1ccc(N(C)C(=O)C2CCN(S(=O)(=O)c3ccc4c(c3)CCCN4C(=O)C3CCC3)CC2)cc1,inactive
15,CC(C)CN(C(=O)c1ccc2c(c1)OCO2)C1CCS(=O)(=O)C1 (stereo unspecified),inactive
16,Cc1ccc(NC(=O)CSCC(=O)Nc2sccc2C#N)cc1,inactive
17,O=C(Cc1cccs1)N1CCCC(c2nc(-c3ccc(S(=O)(=O)N4CCCC4)cc3)no2)C1 (stereo unspecified),inactive
18,CC(CNC(=O)c1nnc(Cc2cccc(F)c2)o1)c1ccccc1 (stereo unspecified),inactive
19,Cc1ccccc1-n1c(=O)c2ccccc2n(Cc2ccc(F)cc2)c1=O,inactive
20,CN(C)c1ccnc(Nc2ccc(F)cc2)c1C#N,inactive
21,CCN(CC)S(=O)(=O)c1ccc2c(c1)nc(CN(C)C(=O)Nc1ccc(Cl)cc1)n2C,inactive
22,Cc1ccc(F)cc1NC(=O)CCSc1nc(-c2ccco2)cc(C(F)(F)F)n1,inactive
23,COc1ccc(-n2ncc3c(SCC(=O)NNC(C)=O)ncnc32)cc1,16.9 µM (active)
24,Cc1cccc(OCCC(=O)OCc2csc(CC(=O)Nc3ccccc3C)n2)c1,inactive
25,CC(=O)c1ccc2c(c1)c1ccccc1n2CC(C)C,inactive
